Consider 14 compounds from PubChem BioAssay.

Each structure is given as a SMILES string. The source made the active and inactive calls.

Assay [1] relates to PRMT1 (protein arginine N-methyltransferase 1). The assay is described as follows: small molecules binding arginine methyltransferase PRMT1 – biochemical, small-molecule microarray, 635 nm fluorescence, primary screen (AID 1088).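 Note: binding of Prmt1 protein to compounds spotted on small-molecule microarray slides.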 Particulars: higher = more signal.
Assay [2] can be described thus: growth effects on S. cerevisiae YJM789 – YJM789 clinical isolate, OD600, 24 h, basal, primary screen (AID 1089).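 Note: growth of clinical yeast isolate S. cerevisiae YJM 789 seeded 1000 cells per well; test concentration not given here.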 Particulars: higher = more signal, called active from +8 up or from −8 down.
Assay [3] can be described thus: S. pombe growth modifiers, basal conditions – strain 972, OD600, 24 h, no modulator, primary screen (AID 1090).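 Note: basal condition with compound alone and no growth modifier present; test concentration not given here.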 Particulars: S. pombe 972 growth, higher = more signal, called active from +8 up or from −8 down.
The nature of assay [4]: budding yeast growth modifiers under rapamycin – strain BY4716, OD600, 96 h, primary screen (AID 1091). Note: test concentration not given here. The settings on record: S. cerevisiae BY4716 + rapamycin, higher = more signal, called active from +8 up or from −8 down.
The target in assay [5] is Torsin-1A-interacting protein 2 (Homo sapiens) (UniProt Q8NFQ8). The assay is described as follows: small molecules binding lysate-expressed LULL1 – cell lysate, human LULL1 lysate, 635/667 nm fluorescence, primary screen (AID 1092).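 Note: probe is lysate of COS7 cells overexpressing human LULL1; score merges per-feature 667 nm fluorescence with signal-to-noise.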 The settings on record: small-molecule microarray, hLULL1 lysate binding, 635 nm fluorescence; higher = more signal.
Assay [6] is described as follows: optical density change of DRC41 E. coli – strain DRC41, OD650, 24 h, E. coli filamentation project, primary screen (AID 1093).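 Note: MC1000 strain lacking acrAB efflux and sulA so SOS filamentation is blocked; test concentration not given here.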 Particulars: E. coli DRC41 growth, higher = more signal, called active from +8 up or from −8 down.
Assay [7] can be described thus: probe aLefty2 binding to arrayed compounds – biochemical, biotinylated probe, 635/667 nm fluorescence, primary screen (AID 1094).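 Note: score merges spot fluorescence near 667 nm with spot signal-to-noise ratio.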 The settings on record: small-molecule microarray, higher = more signal.
Assay [8] has as its system Noggin (protein binding on small-molecule microarray). In words: small molecules binding Noggin protein – biochemical, 635/667 nm fluorescence, primary screen (AID 1095).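 Note: score merges 667 nm feature fluorescence with signal to noise over triplicate slides.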 The settings on record: 635 nm fluorescence, higher = more signal.
The target of assay [9] is Neurogenic locus notch homolog protein 3 (Homo sapiens) (UniProt Q9UM47). In words: small molecules binding NOTCH3 protein – biochemical, 635/667 nm fluorescence, primary screen (AID 1096). The settings on record: small-molecule microarray, 635 nm fluorescence, higher = more signal.
A short description of assay [10]: probe aEGFR binding to arrayed compounds – biochemical, biotinylated probe, 635/667 nm fluorescence, primary screen (AID 1097).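 Note: probe is a biotinylated anti-EGFR antibody binding compounds printed on slides; score combines fluorescence near 667 nm and signal to noise of each spot.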 Particulars: small-molecule microarray, higher = more signal.

Chain of Neurogenic locus notch homolog protein 3 (Homo sapiens) (Q9UM47 whole entry, looked up): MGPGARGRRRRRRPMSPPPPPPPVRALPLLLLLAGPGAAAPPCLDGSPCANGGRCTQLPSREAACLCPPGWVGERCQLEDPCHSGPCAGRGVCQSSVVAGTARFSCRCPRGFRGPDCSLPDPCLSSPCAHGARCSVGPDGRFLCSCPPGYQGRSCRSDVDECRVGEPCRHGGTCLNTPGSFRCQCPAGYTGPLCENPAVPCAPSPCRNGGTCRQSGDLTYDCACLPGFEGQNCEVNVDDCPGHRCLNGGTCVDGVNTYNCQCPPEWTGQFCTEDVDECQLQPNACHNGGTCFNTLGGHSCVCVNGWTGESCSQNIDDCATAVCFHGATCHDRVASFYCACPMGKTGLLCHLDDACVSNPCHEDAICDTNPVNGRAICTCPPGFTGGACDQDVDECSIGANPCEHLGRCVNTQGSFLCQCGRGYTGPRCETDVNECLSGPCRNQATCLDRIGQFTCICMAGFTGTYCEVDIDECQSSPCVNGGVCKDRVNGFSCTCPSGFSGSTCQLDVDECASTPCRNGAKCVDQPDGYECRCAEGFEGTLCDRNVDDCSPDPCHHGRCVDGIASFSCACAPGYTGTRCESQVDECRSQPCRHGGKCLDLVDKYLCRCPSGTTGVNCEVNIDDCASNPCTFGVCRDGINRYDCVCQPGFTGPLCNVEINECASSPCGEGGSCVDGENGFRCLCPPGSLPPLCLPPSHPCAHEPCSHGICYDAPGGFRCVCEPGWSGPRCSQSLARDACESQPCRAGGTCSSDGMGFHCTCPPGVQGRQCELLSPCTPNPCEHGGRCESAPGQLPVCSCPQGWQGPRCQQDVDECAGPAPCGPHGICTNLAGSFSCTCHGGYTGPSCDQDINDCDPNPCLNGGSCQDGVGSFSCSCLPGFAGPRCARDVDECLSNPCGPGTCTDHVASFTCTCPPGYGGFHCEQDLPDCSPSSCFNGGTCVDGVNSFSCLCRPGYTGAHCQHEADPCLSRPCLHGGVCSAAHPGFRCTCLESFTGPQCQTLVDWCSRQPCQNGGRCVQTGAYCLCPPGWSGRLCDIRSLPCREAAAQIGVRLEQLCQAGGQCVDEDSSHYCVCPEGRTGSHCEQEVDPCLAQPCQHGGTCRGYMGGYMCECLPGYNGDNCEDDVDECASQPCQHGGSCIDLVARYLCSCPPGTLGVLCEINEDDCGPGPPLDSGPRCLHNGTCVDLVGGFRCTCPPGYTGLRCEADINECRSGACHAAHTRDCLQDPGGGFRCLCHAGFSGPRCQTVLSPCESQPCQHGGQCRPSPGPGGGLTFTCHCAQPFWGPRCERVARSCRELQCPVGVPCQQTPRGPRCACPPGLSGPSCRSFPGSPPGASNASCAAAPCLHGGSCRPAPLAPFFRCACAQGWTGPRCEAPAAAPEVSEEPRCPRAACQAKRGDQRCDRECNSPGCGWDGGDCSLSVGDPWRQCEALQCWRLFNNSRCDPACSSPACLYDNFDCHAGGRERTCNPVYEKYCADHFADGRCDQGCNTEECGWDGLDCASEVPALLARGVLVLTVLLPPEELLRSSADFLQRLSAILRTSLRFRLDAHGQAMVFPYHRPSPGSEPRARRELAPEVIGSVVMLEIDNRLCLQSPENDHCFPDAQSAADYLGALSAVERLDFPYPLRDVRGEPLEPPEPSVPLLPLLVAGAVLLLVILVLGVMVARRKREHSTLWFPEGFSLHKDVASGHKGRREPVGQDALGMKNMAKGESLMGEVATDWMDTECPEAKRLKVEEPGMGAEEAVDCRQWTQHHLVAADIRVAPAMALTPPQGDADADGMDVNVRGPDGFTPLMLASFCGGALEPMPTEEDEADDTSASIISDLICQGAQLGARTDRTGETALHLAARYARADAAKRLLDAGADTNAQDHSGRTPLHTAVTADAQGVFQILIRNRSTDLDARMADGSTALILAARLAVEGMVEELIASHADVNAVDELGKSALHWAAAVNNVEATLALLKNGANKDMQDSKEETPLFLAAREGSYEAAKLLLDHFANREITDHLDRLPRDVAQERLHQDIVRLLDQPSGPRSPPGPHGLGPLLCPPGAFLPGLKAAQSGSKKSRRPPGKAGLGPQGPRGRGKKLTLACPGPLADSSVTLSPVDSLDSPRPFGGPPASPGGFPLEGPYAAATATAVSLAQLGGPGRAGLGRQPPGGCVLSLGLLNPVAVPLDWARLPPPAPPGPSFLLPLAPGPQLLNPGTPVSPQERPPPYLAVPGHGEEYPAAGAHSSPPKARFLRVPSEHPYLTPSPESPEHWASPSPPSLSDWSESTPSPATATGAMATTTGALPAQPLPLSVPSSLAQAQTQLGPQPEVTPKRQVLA
Chain of Torsin-1A-interacting protein 2 (Homo sapiens) (Q8NFQ8 whole entry, looked up): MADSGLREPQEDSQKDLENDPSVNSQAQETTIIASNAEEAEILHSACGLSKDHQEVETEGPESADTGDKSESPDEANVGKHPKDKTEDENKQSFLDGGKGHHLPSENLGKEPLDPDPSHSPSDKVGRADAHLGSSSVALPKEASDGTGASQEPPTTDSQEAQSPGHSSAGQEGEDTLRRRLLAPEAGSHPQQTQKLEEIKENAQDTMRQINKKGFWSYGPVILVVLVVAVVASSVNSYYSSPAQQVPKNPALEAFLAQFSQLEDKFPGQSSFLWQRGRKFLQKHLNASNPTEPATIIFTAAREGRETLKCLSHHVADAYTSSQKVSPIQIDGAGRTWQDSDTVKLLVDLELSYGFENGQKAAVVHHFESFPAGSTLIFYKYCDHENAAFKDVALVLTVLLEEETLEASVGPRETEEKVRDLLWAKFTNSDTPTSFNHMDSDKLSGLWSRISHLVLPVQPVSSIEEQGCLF

As for `C=CCOC(=O)[C@H]1[C@@H]2C(=O)O[C@@H](c3ccccc3)[C@@H](c3ccccc3)N2[C@@H](c2ccc(OCCOC(=O)[C@H]3C[C@H]4C(=O)N[C@@H](Cc5ccccc5)C(=O)N4[C@H]3c3ccc(O)cc3)cc2)[C@]12C(=O)Nc1ccccc12`, the composite z-score in [1] was 1.55; in assay [5], 2.4; in [7], -0.0174; in [8] it was 1.6; in assay [9] it was 1.06; in assay [10], 0.0499. The z-score was 1.44 (inactive) in assay [2], 1.14 (inactive) in assay [3], 4.4 (inactive) in assay [4] and 1.37 (inactive) in [6].

`COc1ccc(COC(=O)NN=C2C[C@@H](O)[C@@H](O)[C@@H]3[C@@H]4C(=O)N(Cc5ccc6c(c5)OCO6)C(=O)[C@@H]4CC[C@@H]23)cc1`: the composite z-score in assay [1] is -0.291; in assay [5], 0.529; in assay [7] it was 0.63; in assay [8], -0.666; in assay [9], -0.303; in assay [10], -0.187. Moreover, the z-score is -1.65 (inactive) in assay [2], -0.654 (inactive) in assay [3], -0.731 (inactive) in assay [4] and -0.486 (inactive) in assay [6].

As for `COCCCNC(=O)[C@]1(CCC(=O)OC(C)(C)C)N=C(c2ccc(OCCCO)cc2)O[C@@H]1c1ccccc1N=[N+]=[N-]`, the composite z-score in assay [1] came out at 1.54; in assay [5], 3.81; in assay [7] it was 0.0979; in assay [8], 0.778; in assay [9], 1.11; in [10], 0.134. Further, the z-score is -0.376 (inactive) in [2], -1.22 (inactive) in [3], 0.719 (inactive) in assay [4] and 0.619 (inactive) in [6].

As for `COc1cccc([C@H]2Oc3ccc(OC)cc3C(=NOC(C)CN3CCCc4nc(C)c(C)cc43)[C@@H]2O)c1` (stereo not given in full), the composite z-score is 1.32 in assay [1]; 0.605 in assay [5]; 0.027 in assay [7]; 0.0233 in assay [8]; 0.522 in assay [9]; 0.0506 in assay [10]. In addition, the z-score in assay [2] was -0.906 (inactive); in [3] it was -0.912 (inactive); in assay [4] it was -1.19 (inactive); in [6], 0.732 (inactive).

Regarding `CC(C)CON=C1C[C@@H](O)[C@@H](O)[C@@H]2[C@@H]3C(=O)N(C[C@@H]4CCCO4)C(=O)[C@@H]3CC[C@H]12`, the composite z-score was 0.976 in assay [1]; 1.39 in assay [5]; -0.234 in assay [7]; 0.468 in assay [8]; 0.668 in assay [9]; -0.0191 in [10]. Besides, the z-score is -1.04 (inactive) in [2], 0.042 (inactive) in [3], -0.435 (inactive) in [4] and 0.134 (inactive) in [6].

Consider `COc1ccc([Si](C)(C)[C@H]2[C@H](CC(=O)N3CCC[C@H]3CO)O[C@@]3(C(=O)N(Cc4cccc(N5C(=O)COc6ccccc65)c4)c4ccccc43)[C@@H]2C)cc1`, for which the composite z-score in [1] was 1.41; in assay [5] it was 2.25; in assay [7] it was -0.166; in assay [8], 1.61; in assay [9], 1.14; in assay [10], -0.142. Also, the z-score in [2] is -2.58 (inactive); in [3], -0.769 (inactive); in assay [4], -0.827 (inactive); in assay [6] it was 1.43 (inactive).

Consider `O=C1[C@H]2[C@H]3[C@H](O)[C@H](O)CC(=NOCc4ccccc4)[C@H]3CC[C@H]2C(=O)N1c1cccc(Oc2ccccc2)c1`, for which the composite z-score is 1.48 in assay [1]; 2.41 in assay [5]; -0.0654 in assay [7]; 0.729 in assay [8]; 0.824 in assay [9]; 0.0801 in assay [10]. In addition, the z-score is -0.0026 (inactive) in [2], 0.019 (inactive) in assay [3], -1.12 (inactive) in assay [4] and 0.211 (inactive) in [6].

Regarding `COc1ccc(O[C@H]2C=C[C@@H](c3ccccc3)O[C@@H]2COC(=O)CCC(C)=NOCC[C@@H]2C=C[C@H](OC(C)=O)[C@@H](COC(C)=O)O2)cc1`, the composite z-score in [1] was 0.135; in assay [5], 1.69; in assay [7], 0.113; in assay [8], 0.476; in assay [9], 0.319; in assay [10], -0.039. Also, the z-score in [2] is -0.209 (inactive); in assay [3], 0.951 (inactive); in [4] it was 1.62 (inactive); in assay [6] it was -0.211 (inactive).

Regarding `Cc1ccc(S[C@]2(C(=O)O)CC(=O)N(Cc3ccccc3)[C@@H]2c2ccc(CO)cc2I)cc1`, the composite z-score was 0.135 in assay [1]; 1.28 in assay [5]; -0.103 in assay [7]; -0.404 in [8]; -0.683 in assay [9]; -0.261 in assay [10]. Also, the z-score was -0.866 (inactive) in assay [2], -1.17 (inactive) in [3], 1.29 (inactive) in assay [4] and -0.104 (inactive) in assay [6].

As for `C#CCCCON=C1C[C@@H](O)[C@@H](O)[C@@H]2[C@@H]3C(=O)N([C@@H](C)c4ccccc4)C(=O)[C@@H]3CC[C@H]12`, the composite z-score was found to be 0.37 in [1]; 0.773 in [5]; 0.0008 in [7]; 0.573 in assay [8]; 0.999 in [9]; 0.207 in assay [10]. Further, the z-score in assay [2] was 0.45 (inactive); in assay [3], 0.347 (inactive); in [4] it was -0.418 (inactive); in [6], 0.229 (inactive).

For the compound `O=C1C[C@@H](O)[C@@H](O)[C@@H]2[C@@H]3C(=O)N(Cc4ccc5c(c4)OCO5)C(=O)[C@@H]3CC[C@@H]12`, the composite z-score was 0.555 in assay [1]; 1.01 in assay [5]; -0.072 in assay [7]; 0.495 in assay [8]; 1.12 in assay [9]; 0.0414 in assay [10]. The z-score was 0.489 (inactive) in assay [2], 0.481 (inactive) in [3], -0.246 (inactive) in assay [4] and 0.701 (inactive) in [6].

`CC(=O)OC[C@H]1O[C@H](CCON=C(C)CCC(=O)OC[C@H]2O[C@H](C#Cc3ccccc3)C=C[C@@H]2Oc2ccc(C)cc2)C=C[C@@H]1OC(C)=O`: the composite z-score was 0.269 in assay [1]; 0.719 in [5]; -0.181 in assay [7]; 0.465 in [8]; -0.0894 in assay [9]; 0.0567 in assay [10]. Further, the z-score was -0.465 (inactive) in [2], -0.0797 (inactive) in [3], -0.579 (inactive) in [4] and 0.554 (inactive) in [6].

For `CC(CCC(=O)OC[C@H]1O[C@H](C#Cc2ccccc2)C=C[C@@H]1Oc1ccc(C)cc1)=NO[C@@H](C)c1cn([C@H](CO)Cc2ccccc2)nn1`, the composite z-score in assay [1] was 0.668; in assay [5] it was 0.373; in [7], -0.145; in [8], 0.237; in [9] it was 0.281; in assay [10] it was -0.0461. Moreover, the z-score in assay [2] was 0.846 (inactive); in assay [3] it was 0.21 (inactive); in [4], 12.2 (active); in [6], -0.434 (inactive).

Regarding `CC(C)(C)N1CC=CC23O[C@@H]4C=CCCOC(=O)C4[C@H]2C(=O)N(CCCCCO)[C@@H]3C1=O` (stereo not given in full), the composite z-score is 0.937 in assay [1]; 1.74 in assay [5]; -0.13 in assay [7]; 0.304 in assay [8]; 0.0136 in assay [9]; 0.0912 in assay [10]. Moreover, the z-score is 0.37 (inactive) in assay [2], 0.501 (inactive) in assay [3], -0.215 (inactive) in assay [4] and 0.261 (inactive) in [6].
